# Measurements from the supplement of paper PMC10849652.
# About 8,800 targets were measured; listed, in parts, are those with a hit and a random draw of the rest. About 0.5% of all pairs of compound and target were hits. Unmarked numbers belong to inactive results.
# What was measured:
# Test in all cases: log2 fold change, soluble protein after heating vs DMSO (PISA); higher = thermal stabilisation; K562 lysate, 10 uM; active = over 0.2 and 3.5 SD of the protein, either way, in both replicates (recomputed)
# erlotinib = compound: C#Cc1cccc(Nc2ncnc3cc(OCCOC)c(OCCOC)cc23)c1 [erlotinib]
# Method in brief: (§1)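 The values are log-two fold changes in thermal stability compared with solvent controls and come from duplicates. They were obtained by TMTpro 16plex LC-MS/MS, with channel sums equalised, on the supernatant after 21,000xg for 90 min. That supernatant came from crude K562 extract at 1 mg/mL protein treated with 10 μM compound for 30 min, heated for 3 min across 48°C-58°C, pooled and brought to 0.5% NP-40 at 4°C.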
# [1] = compound: C/C(=N\NC(=O)C1=CC(=CC=C1)S(=O)(=O)N2CCOCC2)/C3=C(C=CC(=C3)Cl)O
# Method in brief: as §1
# [2] = compound: C1=CC(=CC=C1C2=NC3=C(N2)C=C(C=C3)C(=O)N)OC4=CC=C(C=C4)Cl
# Method in brief: as §1
# [3] = compound: C1=CC2=C(C=CC(=C2)/C=C\3/C(=O)NC(=NCC4=CC=CS4)S3)N=C1
# Method in brief: as §1
# [4] = compound: C1=CC2=NC=CN=C2C=C1/C=C/3\C(=O)NC(=O)S3
# Method in brief: as §1
# [5] = compound: C1=CC=C(C=C1)C2=NC(=C(N2)C3=CC=NC=C3)C4=CC(=C(C=C4)Cl)O
# Method in brief: as §1
# [6] = compound: C1=CC=C2C(=C1)C3=NNC4=CC=CC(=C43)C2=O
# Method in brief: as §1
# [7] = compound: C1CCN(C1)C(=O)NC2=CC=CC(=C2)NC3=NC=C(C(=N3)NCCC4=CN=CN4)Br
# Method in brief: as §1
# [8] = compound: C1CN(CCC1(CC2=CC=C(C=C2)Cl)N)C3=NC=NC4=C3C=CN4
# Method in brief: as §1
# IRAK-1-4 Inhibitor I = compound: C1COCCN1CCN2C3=CC=CC=C3N=C2NC(=O)C4=CC(=CC=C4)[N+](=O)[O-] [IRAK-1-4 Inhibitor I]
# Method in brief: as §1
# UniProt Q8NB46, sequence (Q8NB46 whole entry, looked up): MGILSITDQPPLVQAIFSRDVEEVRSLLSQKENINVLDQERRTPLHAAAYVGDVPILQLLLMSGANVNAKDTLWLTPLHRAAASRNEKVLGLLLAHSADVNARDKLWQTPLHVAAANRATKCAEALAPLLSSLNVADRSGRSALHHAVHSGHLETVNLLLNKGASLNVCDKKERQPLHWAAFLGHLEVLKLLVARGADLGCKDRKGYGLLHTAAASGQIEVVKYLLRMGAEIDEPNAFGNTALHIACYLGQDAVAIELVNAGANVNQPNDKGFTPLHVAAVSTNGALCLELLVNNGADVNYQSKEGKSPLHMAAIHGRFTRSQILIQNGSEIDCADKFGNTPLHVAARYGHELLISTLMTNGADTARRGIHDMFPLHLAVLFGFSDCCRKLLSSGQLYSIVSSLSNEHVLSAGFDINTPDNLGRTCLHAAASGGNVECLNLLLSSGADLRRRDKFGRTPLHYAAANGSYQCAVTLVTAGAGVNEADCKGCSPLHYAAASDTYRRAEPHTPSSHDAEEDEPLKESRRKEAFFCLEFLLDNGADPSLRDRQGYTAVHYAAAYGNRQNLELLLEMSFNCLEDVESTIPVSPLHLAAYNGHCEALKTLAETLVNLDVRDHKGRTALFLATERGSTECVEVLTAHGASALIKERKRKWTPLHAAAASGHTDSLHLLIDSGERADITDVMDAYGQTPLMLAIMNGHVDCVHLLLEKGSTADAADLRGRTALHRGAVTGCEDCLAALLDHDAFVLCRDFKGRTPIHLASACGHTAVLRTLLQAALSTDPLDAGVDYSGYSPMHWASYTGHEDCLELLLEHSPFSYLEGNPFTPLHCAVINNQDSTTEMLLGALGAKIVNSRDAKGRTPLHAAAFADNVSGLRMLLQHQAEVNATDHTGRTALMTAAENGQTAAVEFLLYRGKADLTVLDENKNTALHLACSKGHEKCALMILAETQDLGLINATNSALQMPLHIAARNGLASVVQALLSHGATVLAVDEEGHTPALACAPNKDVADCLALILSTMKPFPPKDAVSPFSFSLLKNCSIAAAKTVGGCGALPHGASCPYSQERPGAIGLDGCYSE
# UniProt P24752, sequence (P24752 whole entry, looked up): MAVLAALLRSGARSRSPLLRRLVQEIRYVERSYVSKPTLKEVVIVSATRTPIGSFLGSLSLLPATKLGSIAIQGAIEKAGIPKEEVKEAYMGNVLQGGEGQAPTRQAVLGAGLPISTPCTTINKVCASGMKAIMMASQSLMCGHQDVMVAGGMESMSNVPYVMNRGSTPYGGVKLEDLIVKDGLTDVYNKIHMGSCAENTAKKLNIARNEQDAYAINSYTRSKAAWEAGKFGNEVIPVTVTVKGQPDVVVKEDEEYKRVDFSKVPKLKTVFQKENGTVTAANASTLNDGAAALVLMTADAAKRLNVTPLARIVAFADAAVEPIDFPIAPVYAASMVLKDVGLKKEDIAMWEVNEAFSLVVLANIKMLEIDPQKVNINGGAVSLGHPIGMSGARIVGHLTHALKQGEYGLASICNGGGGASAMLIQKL
# UniProt O60488, sequence (O60488 whole entry, looked up): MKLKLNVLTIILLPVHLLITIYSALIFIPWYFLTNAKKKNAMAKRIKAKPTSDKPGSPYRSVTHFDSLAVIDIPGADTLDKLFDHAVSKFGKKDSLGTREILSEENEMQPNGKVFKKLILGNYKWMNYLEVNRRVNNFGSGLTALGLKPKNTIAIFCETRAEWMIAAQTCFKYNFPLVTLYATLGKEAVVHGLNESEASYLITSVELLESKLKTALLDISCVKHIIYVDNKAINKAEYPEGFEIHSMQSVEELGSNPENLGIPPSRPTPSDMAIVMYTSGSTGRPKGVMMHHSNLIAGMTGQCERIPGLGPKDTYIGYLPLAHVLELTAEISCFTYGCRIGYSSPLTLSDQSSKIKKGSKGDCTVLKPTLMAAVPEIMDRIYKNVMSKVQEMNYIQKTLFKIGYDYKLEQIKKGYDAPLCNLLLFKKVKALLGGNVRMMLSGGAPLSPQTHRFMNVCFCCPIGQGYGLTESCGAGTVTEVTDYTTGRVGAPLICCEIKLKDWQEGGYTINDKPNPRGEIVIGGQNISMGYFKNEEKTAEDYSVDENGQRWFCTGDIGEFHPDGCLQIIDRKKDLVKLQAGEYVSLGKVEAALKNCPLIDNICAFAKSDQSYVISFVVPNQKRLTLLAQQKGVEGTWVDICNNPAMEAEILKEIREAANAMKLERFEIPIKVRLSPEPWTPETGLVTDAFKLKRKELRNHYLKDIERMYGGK
# UniProt Q92974, sequence (Q92974 whole entry, looked up): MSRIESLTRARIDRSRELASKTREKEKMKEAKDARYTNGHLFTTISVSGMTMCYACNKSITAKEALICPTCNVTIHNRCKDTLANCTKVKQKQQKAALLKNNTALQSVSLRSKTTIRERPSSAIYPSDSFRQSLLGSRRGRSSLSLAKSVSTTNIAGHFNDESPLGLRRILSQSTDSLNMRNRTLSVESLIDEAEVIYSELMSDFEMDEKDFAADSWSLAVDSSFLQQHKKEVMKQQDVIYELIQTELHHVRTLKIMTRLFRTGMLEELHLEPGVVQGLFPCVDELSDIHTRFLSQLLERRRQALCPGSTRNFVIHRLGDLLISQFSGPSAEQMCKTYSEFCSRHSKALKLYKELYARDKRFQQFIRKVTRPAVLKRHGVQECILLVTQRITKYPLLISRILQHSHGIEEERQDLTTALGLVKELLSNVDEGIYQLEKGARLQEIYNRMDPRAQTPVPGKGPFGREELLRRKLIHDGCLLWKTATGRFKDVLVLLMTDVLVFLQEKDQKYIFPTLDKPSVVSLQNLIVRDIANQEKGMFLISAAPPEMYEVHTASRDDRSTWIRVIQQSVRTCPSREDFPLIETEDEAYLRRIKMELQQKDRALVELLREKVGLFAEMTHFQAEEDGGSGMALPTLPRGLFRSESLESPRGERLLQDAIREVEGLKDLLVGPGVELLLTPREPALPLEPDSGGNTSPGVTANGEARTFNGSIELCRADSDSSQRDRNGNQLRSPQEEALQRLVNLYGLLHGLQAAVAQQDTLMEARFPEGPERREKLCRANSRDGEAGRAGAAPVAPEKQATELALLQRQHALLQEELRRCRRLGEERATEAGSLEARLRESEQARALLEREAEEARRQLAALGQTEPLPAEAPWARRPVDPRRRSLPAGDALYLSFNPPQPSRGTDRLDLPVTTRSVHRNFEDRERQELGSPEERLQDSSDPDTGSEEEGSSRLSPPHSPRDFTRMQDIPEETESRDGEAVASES
# UniProt Q12797, sequence (Q12797 whole entry, looked up): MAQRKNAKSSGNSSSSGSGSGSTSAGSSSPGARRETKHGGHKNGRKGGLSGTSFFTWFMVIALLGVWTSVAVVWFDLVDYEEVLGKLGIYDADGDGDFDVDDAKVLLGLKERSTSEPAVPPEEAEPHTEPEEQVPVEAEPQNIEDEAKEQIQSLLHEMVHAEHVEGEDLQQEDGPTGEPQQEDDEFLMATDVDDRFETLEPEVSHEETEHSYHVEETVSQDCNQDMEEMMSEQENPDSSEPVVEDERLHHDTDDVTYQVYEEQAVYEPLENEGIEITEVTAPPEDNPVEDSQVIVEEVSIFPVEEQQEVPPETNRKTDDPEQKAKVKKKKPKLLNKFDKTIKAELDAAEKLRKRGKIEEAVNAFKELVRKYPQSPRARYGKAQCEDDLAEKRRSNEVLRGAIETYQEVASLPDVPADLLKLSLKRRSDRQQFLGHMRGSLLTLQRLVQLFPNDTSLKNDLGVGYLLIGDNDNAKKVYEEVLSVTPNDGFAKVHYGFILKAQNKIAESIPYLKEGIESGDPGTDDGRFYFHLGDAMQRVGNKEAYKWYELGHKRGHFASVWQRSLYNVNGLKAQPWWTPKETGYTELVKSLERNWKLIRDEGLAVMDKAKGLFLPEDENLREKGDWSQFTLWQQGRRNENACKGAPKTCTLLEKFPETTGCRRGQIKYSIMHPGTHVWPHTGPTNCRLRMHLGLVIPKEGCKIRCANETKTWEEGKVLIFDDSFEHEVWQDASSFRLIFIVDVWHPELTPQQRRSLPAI
# UniProt Q562R1, sequence (Q562R1 whole entry, looked up): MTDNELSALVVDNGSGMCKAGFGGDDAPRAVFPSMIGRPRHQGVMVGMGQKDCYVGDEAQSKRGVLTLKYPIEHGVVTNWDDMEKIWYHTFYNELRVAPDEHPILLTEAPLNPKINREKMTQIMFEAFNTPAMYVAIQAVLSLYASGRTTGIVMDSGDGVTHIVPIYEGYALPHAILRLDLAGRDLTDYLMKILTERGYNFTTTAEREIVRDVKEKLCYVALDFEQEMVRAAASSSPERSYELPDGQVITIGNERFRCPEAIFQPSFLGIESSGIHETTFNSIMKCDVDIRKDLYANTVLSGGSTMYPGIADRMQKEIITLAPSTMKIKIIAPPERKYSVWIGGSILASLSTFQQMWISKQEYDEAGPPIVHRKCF
# UniProt Q9BVK2, sequence (Q9BVK2 whole entry, looked up): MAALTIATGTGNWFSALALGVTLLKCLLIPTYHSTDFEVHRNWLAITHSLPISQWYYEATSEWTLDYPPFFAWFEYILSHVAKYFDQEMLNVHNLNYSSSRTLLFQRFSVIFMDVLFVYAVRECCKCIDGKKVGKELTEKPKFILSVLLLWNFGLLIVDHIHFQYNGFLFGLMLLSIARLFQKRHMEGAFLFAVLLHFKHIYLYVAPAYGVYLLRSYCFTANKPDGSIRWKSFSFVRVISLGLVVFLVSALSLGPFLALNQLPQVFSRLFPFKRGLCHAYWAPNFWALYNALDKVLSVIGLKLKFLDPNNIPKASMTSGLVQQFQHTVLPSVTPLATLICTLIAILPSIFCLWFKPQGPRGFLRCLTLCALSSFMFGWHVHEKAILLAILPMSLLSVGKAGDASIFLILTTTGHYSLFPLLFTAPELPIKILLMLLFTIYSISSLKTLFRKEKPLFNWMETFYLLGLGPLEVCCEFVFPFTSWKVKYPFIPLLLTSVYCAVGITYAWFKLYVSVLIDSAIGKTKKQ
# UniProt Q96BM9, sequence (Q96BM9 whole entry, looked up): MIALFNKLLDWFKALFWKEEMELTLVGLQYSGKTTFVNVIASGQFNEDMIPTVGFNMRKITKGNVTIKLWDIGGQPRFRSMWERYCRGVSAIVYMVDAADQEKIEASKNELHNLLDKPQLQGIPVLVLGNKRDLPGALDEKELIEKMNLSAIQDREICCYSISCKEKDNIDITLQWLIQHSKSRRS
Target,log2 fold change (erlotinib),log2 fold change [1],log2 fold change [2],log2 fold change [3],log2 fold change [4],log2 fold change [5],log2 fold change [6],log2 fold change [7],log2 fold change [8],log2 fold change (IRAK-1-4 Inhibitor I)
ABHD11 (UniProt Q8NFV4),-0.064,-0.049,0.001,0.057,-0.008,0.171,0.011,-0.047,0.015,-0.014
ACAT1 (UniProt P24752),0.011,0.006,-0.015,0.015,0.017,-0.002,-0.007,-0.028,0.015,0.017
ACSL4 (UniProt O60488),0.004,-0.074,-0.053,0.062,0.022,-0.014,-0.032,-0.065,-0.007,0.04
AK1 (UniProt P00568),-0.023,0.002,0.014,-0.036,0.002,-0.004,0.047,0.067,-0.003,-0.002
ADAR isoform 4 (UniProt P55265),-0.029,-0.114,-0.06,-0.031,0.002,0.001,-0.029,0.002,-0.017,0
AMMECR1 (UniProt Q9Y4X0),0.007,0.003,0.019,-0.045,0.004,-0.009,-0.001,0.009,0.019,0.002
ARMC6 (UniProt Q6NXE6),0.012,-0.026,-0.093,0.022,0.04,0.006,-0.027,0.021,-0.031,-0.005
AK4 (UniProt P27144),-0.024,0.024,-0.024,-0.01,-0.01,0.015,0.015,0.036,0.02,-0.002
ARL1 (UniProt P40616),0.006,-0.212,0.037,-0.022,-0.03,-0.013,-0.018,-0.046,0.025,0.053
ALG8 (UniProt Q9BVK2),0.022,-0.102,-0.082,0.018,0.016,-0.062,-0.001,0.053,0.012,-0.007
ARHGAP21 (UniProt Q5T5U3),-0.013,-0.182,-0.025,-0.098,-0.214,-0.018,-0.137,-0.118,-0.018,0.056
ARL8A (UniProt Q96BM9),-0.223,-0.039,0.176,0.157,0.036,0,-0.041,0.026,0.028,0.091
ACIN1 isoform 5 (UniProt Q9UKV3),-0.011,-0.025,-0.023,-0.028,-0.037,0.001,-0.001,-0.006,-0.007,-0.006
ACAA1 (UniProt P09110),0.03,-0.455,0.041,0.015,0.03,-0.036,0.016,0.014,-0.024,-0.006
ABCC5 (UniProt O15440),0.059,-0.581,0.057,-0.028,-0.127,-0.112,-0.248,-0.038,0.072,-0.067
ASPH (UniProt Q12797),0.003,-0.028,-0.013,0.075,-0.011,0.006,-0.022,-0.011,0.01,-0.016
ANKRD52 (UniProt Q8NB46),0.056,-0.288,0.026,-0.011,0.021,0.013,-0.092,0.008,0.072,0.051
ARMCX5 (UniProt Q6P1M9),-0.08,0.047,-0.004,0.157,0.001,0.03,-0.35 (active),0.075,-0.039,-0.08
ABCF2 isoform 2 (UniProt Q9UG63),0.046,-0.029,-0.049,-0.025,0.01,0.018,-0.042,0.049,0.016,-0.047
AKR1C3 (UniProt P42330),0.002,0.023,-0.1,0.029,0.008,0.3 (active),0.024,0.05,0.029,-0.017
AKT2 (UniProt P31751),-0.011,0.082,-0.013,-0.005,-0.022,-0.025,0.009,-0.014,-0.017,-0.045
ALDH1B1 (UniProt P30837),-0.064,0.027,-0.035,-0.004,0.031,0.009,0.262 (active),-0.025,0.048,0.038
ADRM1 (UniProt Q16186),0.007,-0.006,0.007,-0.026,-0.016,0.018,-0.088,0.012,0.007,0.026
ARHGEF2 (UniProt Q92974),-0.006,-0.041,-0.014,-0.017,0.002,0.039,-0.007,-0.051,-0.018,-0.005
ABL2 (UniProt P42684),-0.046,0.068,0.053,-0.014,-0.013,0.045,-0.003,-0.065,-0.141,-0.068
ACTBL2 (UniProt Q562R1),-0.037,-0.163,0.02,0.043,0.118,0.004,0.024,0.064,0.109,-0.006
AKR1B1 (UniProt P15121),-0.044,-0.001,-0.006,0.012,-0.009,-0.047,-0.044,-0.043,-0.003,-0.021
ACADM isoform 2 (UniProt P11310),-0.088,0.049,-0.034,0.23,0.085,0.101,-0.032,-0.032,-0.003,-0.007
